High-throughput results: PubChem, National Center for Advancing Translational Sciences (NCATS)
D2 antag: antagonizes the human D2 dopamine receptor. AID 485344. P14416. inhibition, % at 10 µM. HEK293 TREx D2 cells, calcium flux, dopamine EC80. 2% of 340,000 active; in the data active means inhibition above about 30%; inactive means below that, where a call was filed
Target sequence (P14416 whole entry, looked up): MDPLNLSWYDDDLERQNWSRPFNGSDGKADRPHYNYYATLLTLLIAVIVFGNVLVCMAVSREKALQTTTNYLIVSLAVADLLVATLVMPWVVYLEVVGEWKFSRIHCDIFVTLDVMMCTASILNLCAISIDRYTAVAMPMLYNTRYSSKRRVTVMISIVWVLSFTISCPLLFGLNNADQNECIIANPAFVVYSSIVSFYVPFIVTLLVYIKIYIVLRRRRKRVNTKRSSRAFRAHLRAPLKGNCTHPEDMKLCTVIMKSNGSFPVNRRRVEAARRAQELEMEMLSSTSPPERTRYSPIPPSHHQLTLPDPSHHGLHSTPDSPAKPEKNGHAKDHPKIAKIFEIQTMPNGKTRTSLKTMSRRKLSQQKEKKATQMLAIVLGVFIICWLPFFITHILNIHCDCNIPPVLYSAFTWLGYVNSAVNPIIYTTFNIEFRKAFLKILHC
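In this primary screen, negative modulation is detected by tracking calcium flux after an EC80 dopamine challenge in inducible HEK293 T-REx D2 cells preexposed to test compound for 180 s.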
D2 PAM-1: D2 dopamine receptor (human) potentiation. P14416. HEK293 T-REx D2, calcium flux, EC20 dopamine potentiation. potentiation, % at 10 µM. 0.34% of 340,000 active;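 active means potentiation over 3 SD above the plate norm, cut at about 30% in these data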
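Primary screen. Calcium kinetics in induced HEK293 T-REx D2 cells: compound pre-addition 180 s, EC20 dopamine, 180 s more.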
D2 ag-1: agonists of human D2 dopamine receptor (beta-arrestin) | P14416 | DiscoveRx PathHunter D2 beta-arrestin, luminescence, 90 min; 100% = 57 uM dopamine signal | activation, % (no concentration beside the values) | 0.084% of 360,000 active | AID 624465; in the data active means activation above about 40%
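DiscoveRx PathHunter D2 beta-arrestin cells (2,100/well) attached overnight, then compound-stimulated 90 min at 37 C in HBSS/10 mM HEPES/0.1% Tween-20 buffer; beta-galactosidase complementation read by luminescence after 1 h at ambient temperature. Dopamine 57 uM final (EC100) as control.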
D2 ag-2: activates the human D2 dopamine receptor; P14416; HEK293 T-REx D2 cells, calcium flux agonist mode; activation, % at 2 µM; 0.53% of 340,000 active; AID 485358;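 active means activation over 3 SD above normal in the single-dose calcium agonist read, cut at about 30% in these data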
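HEK293 Trex D2 cells, tetracycline-induced, o/n 30 C 5% CO2; no-wash Ca dye, RT 30–90 min; 10-cycle baseline, 23 nl cpd added, kinetic Ca read 180 s; agonist hits = positive Ca response.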
D2 PAM-2: potentiates the human D2 dopamine receptor allosterically. 0.23% of 360,000 active. potentiation, % (concentration not given with the values). DiscoveRx D2 beta-arrestin cells, luminescence, 90 min; 100% = 57 uM dopamine signal. P14416; in the data active means potentiation above about 50%
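PathHunter beta-arrestin assay in DiscoveRx D2 cells. Compounds were added with an EC20 of dopamine (50 nM final) for 90 min at 37 deg C. Luminescence was read 1 h after detection reagent, with 57 uM dopamine as the EC100 control.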
Numbers stand for hits. In the library only some 2.4% were active in any assay of this set; here they are far more common.

Screening COc1ccc(NC(=O)N2CCC(C(=O)c3ccc4c(c3)OCCO4)CC2)cc1 returned D2 antag inactive, D2 PAM-1 33, D2 ag-1 inactive, D2 ag-2 inactive and D2 PAM-2 inactive.
Cc1cc2nc(C(C)(C)C)c(Cc3ccccc3)n2c(C)c1Br was read as D2 ag-1 inactive and D2 PAM-2 inactive.
Screening CC(C)(C)OC(=O)N[C@H](C(=O)OC(C)(C)C)c1ccc2c(c1)OCO2 returned D2 antag inactive, D2 PAM-1 inactive, D2 ag-1 inactive, D2 ag-2 inactive and D2 PAM-2 inactive.
`COc1cc(/C=C2\SC(=Nc3ccccc3)NC2=O)cc(Cl)c1O` gave D2 antag 38, D2 PAM-1 inactive, D2 ag-1 inactive, D2 ag-2 74 and D2 PAM-2 inactive.
`O=C1S/C(=C/c2ccc(N3CCOCC3)o2)C(=O)N1Cc1ccc(F)cc1` gave D2 antag inactive, D2 PAM-1 inactive, D2 ag-1 inactive, D2 ag-2 inactive and D2 PAM-2 inactive.
Screening CCOC(=O)c1ccc(N(C(=O)c2ccco2)C(C(=O)NC2CCCC2)c2ccncc2)cc1 (configuration not stated) returned D2 antag 35.8, D2 PAM-1 inactive, D2 ag-1 inactive, D2 ag-2 inactive and D2 PAM-2 inactive.
For CN1CCc2c(sc(/N=C/c3c[nH]c4ccccc34)c2C(N)=O)C1 the results were D2 antag inactive, D2 PAM-1 inactive, D2 ag-1 inactive, D2 ag-2 inactive and D2 PAM-2 inactive.
For Nc1cnccc1C(=O)O the results were D2 antag 42.6, D2 PAM-1 inactive, D2 ag-1 inconclusive, D2 ag-2 inactive and D2 PAM-2 inconclusive.
`Cc1nc(N2CCOCC2)c(C#N)c2c1COC(C)(C)C2` gave D2 antag inactive, D2 PAM-1 32.6, D2 ag-1 inactive, D2 ag-2 inactive and D2 PAM-2 inactive.
`CCC1CCCCN1C(=O)Cn1c(=O)n(-c2ccc(Cl)c(Cl)c2)c(=O)c2c(C)c(C(=O)N(C)C)sc21` (configuration not stated) gave D2 PAM-1 inactive.
`COc1ccccc1NS(=O)(=O)c1cccc(C(=O)NC2CCN(Cc3ccccc3)CC2)c1` gave D2 antag 100.5, D2 PAM-1 inactive, D2 ag-1 inactive, D2 ag-2 inactive and D2 PAM-2 inactive.
`O=C(Nc1ccc(Oc2ccccc2)cc1)c1csc([C@@H]2O[C@H](CO)[C@H](O)[C@H](O)[C@H]2O)n1` gave D2 ag-1 inactive and D2 PAM-2 inactive.
N/C(=N\OC(=O)c1cc(Cl)ccc1Cl)c1cccnc1 was read as D2 PAM-1 inactive, D2 ag-1 inconclusive and D2 PAM-2 72.9.
For N#Cc1ccccc1CN1C(=O)c2ccccc2Sc2ccc(C(=O)OCc3ccco3)cc21 the results were D2 PAM-1 inactive and D2 ag-2 inactive.
`COc1ccc(C(=O)NC(=S)Nc2ccc(N3CCCC3)cc2)cc1` gave D2 ag-1 inactive and D2 PAM-2 inactive.
`Cc1cc(C(=O)CSc2nnc(N)s2)c(C)n1CCc1ccc(F)cc1` gave D2 antag 42.6, D2 PAM-1 inactive, D2 ag-1 inactive, D2 ag-2 inactive and D2 PAM-2 inactive.
O=C(/C=C/c1cccc([N+](=O)[O-])c1)NCC1CCCO1 (configuration not stated) was read as D2 antag 60.4, D2 PAM-1 inactive, D2 ag-1 inactive, D2 ag-2 inactive and D2 PAM-2 inactive.
Cc1ccccc1C(=O)c1cccn1CC(=O)NC1CCCC(C)C1C (configuration not stated) was read as D2 antag inactive, D2 PAM-1 inactive, D2 ag-1 inactive, D2 ag-2 inactive and D2 PAM-2 inactive.
CCOc1ccc(C(N)=O)cc1OC was read as D2 antag inactive, D2 PAM-1 58, D2 ag-1 inactive, D2 ag-2 inactive and D2 PAM-2 inactive.
Screening CCOc1ccc(N=C2NC(=O)S/C2=C\c2ccc(Cl)cc2)cc1 returned D2 antag inactive, D2 PAM-1 inactive, D2 ag-1 inactive, D2 ag-2 inactive and D2 PAM-2 inactive.
Screening O=C(Cc1ccc(NC(=O)N2CCCCc3ccccc32)cc1)NCc1ccccc1 returned D2 PAM-1 inactive and D2 ag-2 inactive.
`O=C(Nc1ccccc1N1CCN(c2ccccc2)CC1)C12CC3CC(CC(C3)C1)C2` gave D2 antag inactive, D2 PAM-1 32, D2 ag-1 inactive, D2 ag-2 inactive and D2 PAM-2 inactive.
